Experimental data from the supplement of paper PMC7411054.
Where a name gives a salt, the structure may show the parent alone.

What was measured:
Experiment in all cases: phenotypically active (imaging signature differs from DMSO and reproducible) at any of 0.3-9 uM (binary (1 = active, 0 = inactive)); higher = active
Settings in all cases: treatment time: 24 h
A549-ACTB-RAB5A = test system: A549-ACTB-RAB5A
In short: (§1)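 After 24 h at 0.3, 1, 3 or 9 µM, with four wells per treatment, fifteen gene-edited A549, HepG2 and WPMY1 reporter lines carrying BFP, GFP and RFP/FusionRed were imaged live. Each well's live-cell features were expressed relative to solvent control wells. Deviation required ≥3 of 4 wells past the 95th percentile of control Euclidean distances, and reproducibility a median replicate Pearson correlation over the 95th percentile of non-replicates. Phenotypic activity rested on both.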

A549-CANX-COX4 = test system: A549-CANX-COX4
In short: as §1

A549-GM130-SQSTM1 = test system: A549-GM130-SQSTM1
In short: as §1

A549-TP53BP1-CLTA = test system: A549-TP53BP1-CLTA
In short: as §1

A549-TUBA1B-RELA = test system: A549-TUBA1B-RELA
In short: as §1

HepG2-ACTB-RAB5A = test system: HepG2-ACTB-RAB5A
In short: as §1

HepG2-CANX-COX4 = test system: HepG2-CANX-COX4
In short: as §1

HepG2-GM130-SQSTM1 = test system: HepG2-GM130-SQSTM1
In short: as §1

HepG2-TP53BP1-CLTA = test system: HepG2-TP53BP1-CLTA
In short: as §1

HepG2-TUBA1B-RELA = test system: HepG2-TUBA1B-RELA
In short: as §1

WPMY1-ACTB-RAB5A = test system: WPMY1-ACTB-RAB5A
In short: as §1

WPMY1-CANX-COX4 = test system: WPMY1-CANX-COX4
In short: as §1

WPMY1-GM130-SQSTM1 = test system: WPMY1-GM130-SQSTM1
In short: as §1

WPMY1-TP53BP1-CLTA = test system: WPMY1-TP53BP1-CLTA
In short: as §1

WPMY1-TUBA1B-RELA = test system: WPMY1-TUBA1B-RELA
In short: as §1

Measured: phenotypically active

CC[C@H](C)C(=O)O[C@H]1C[C@H](O)C=C2C=C[C@H](C)[C@H](CC[C@@H](O)C[C@@H](O)CC(=O)O)[C@H]21 [pravastatin]
inactive: A549-ACTB-RAB5A 0 | A549-CANX-COX4 0 | A549-GM130-SQSTM1 0 | A549-TP53BP1-CLTA 0 | A549-TUBA1B-RELA 0 | HepG2-ACTB-RAB5A 0 | HepG2-CANX-COX4 0 | HepG2-GM130-SQSTM1 0 | HepG2-TP53BP1-CLTA 0 | HepG2-TUBA1B-RELA 0 | WPMY1-ACTB-RAB5A 0 | WPMY1-CANX-COX4 0 | WPMY1-GM130-SQSTM1 0 | WPMY1-TP53BP1-CLTA 0 | WPMY1-TUBA1B-RELA 0

O=[N+]([O-])c1cc([N+](=O)[O-])c(/C=C/c2ccc(Cl)c(Cl)c2)cc1/C=C/c1ccc(Cl)c(Cl)c1
inactive: A549-ACTB-RAB5A 0 | A549-CANX-COX4 0 | A549-GM130-SQSTM1 0 | A549-TP53BP1-CLTA 0 | A549-TUBA1B-RELA 0 | HepG2-ACTB-RAB5A 0 | HepG2-CANX-COX4 0 | HepG2-GM130-SQSTM1 0 | HepG2-TP53BP1-CLTA 0 | HepG2-TUBA1B-RELA 0 | WPMY1-ACTB-RAB5A 0 | WPMY1-CANX-COX4 0 | WPMY1-GM130-SQSTM1 0 | WPMY1-TP53BP1-CLTA 0 | WPMY1-TUBA1B-RELA 0

COc1ccc2c(c1OC)C(=O)O[C@@H]2[C@H]1c2c(cc3c(c2OC)OCO3)CCN1C [Noscapine hydrochloride]
inactive: A549-ACTB-RAB5A 0 | A549-CANX-COX4 0 | A549-GM130-SQSTM1 0 | A549-TP53BP1-CLTA 0 | A549-TUBA1B-RELA 0 | HepG2-ACTB-RAB5A 0 | HepG2-CANX-COX4 0 | HepG2-GM130-SQSTM1 0 | HepG2-TP53BP1-CLTA 0 | HepG2-TUBA1B-RELA 0 | WPMY1-ACTB-RAB5A 0 | WPMY1-CANX-COX4 0 | WPMY1-GM130-SQSTM1 0 | WPMY1-TP53BP1-CLTA 0 | WPMY1-TUBA1B-RELA 0

NCC[C@H](O)C(=O)N[C@H]1C[C@@H](N)[C@H](O[C@H]2O[C@H](CN)[C@@H](O)[C@H](O)[C@H]2O)[C@@H](O)[C@@H]1O[C@H]1O[C@H](CO)[C@@H](O)[C@H](N)[C@H]1O [Amikacin hydrate]
inactive: A549-ACTB-RAB5A 0 | A549-CANX-COX4 0 | A549-GM130-SQSTM1 0 | A549-TP53BP1-CLTA 0 | A549-TUBA1B-RELA 0 | HepG2-ACTB-RAB5A 0 | HepG2-CANX-COX4 0 | HepG2-GM130-SQSTM1 0 | HepG2-TP53BP1-CLTA 0 | HepG2-TUBA1B-RELA 0 | WPMY1-ACTB-RAB5A 0 | WPMY1-CANX-COX4 0 | WPMY1-GM130-SQSTM1 0 | WPMY1-TP53BP1-CLTA 0 | WPMY1-TUBA1B-RELA 0

Cn1cnc([N+](=O)[O-])c1Sc1ncnc2nc[nH]c12 [azathioprine]
inactive: A549-ACTB-RAB5A 0 | A549-CANX-COX4 0 | A549-GM130-SQSTM1 0 | A549-TP53BP1-CLTA 0 | A549-TUBA1B-RELA 0 | HepG2-ACTB-RAB5A 0 | HepG2-CANX-COX4 0 | HepG2-GM130-SQSTM1 0 | HepG2-TP53BP1-CLTA 0 | HepG2-TUBA1B-RELA 0 | WPMY1-ACTB-RAB5A 0 | WPMY1-CANX-COX4 0 | WPMY1-GM130-SQSTM1 0 | WPMY1-TP53BP1-CLTA 0 | WPMY1-TUBA1B-RELA 0

Cc1cc2cc(NS(=O)(=O)c3ccc(C#N)cc3)ccc2n(C)c1=O
inactive: A549-ACTB-RAB5A 0 | A549-CANX-COX4 0 | A549-GM130-SQSTM1 0 | A549-TP53BP1-CLTA 0 | A549-TUBA1B-RELA 0 | HepG2-ACTB-RAB5A 0 | HepG2-CANX-COX4 0 | HepG2-GM130-SQSTM1 0 | HepG2-TP53BP1-CLTA 0 | HepG2-TUBA1B-RELA 0 | WPMY1-ACTB-RAB5A 0 | WPMY1-CANX-COX4 0 | WPMY1-GM130-SQSTM1 0 | WPMY1-TP53BP1-CLTA 0 | WPMY1-TUBA1B-RELA 0

CC(C(=O)O)c1cccc(C(=O)c2ccccc2)c1 (stereo not given) [ketoprofen]
inactive: A549-ACTB-RAB5A 0 | A549-CANX-COX4 0 | A549-GM130-SQSTM1 0 | A549-TP53BP1-CLTA 0 | A549-TUBA1B-RELA 0 | HepG2-ACTB-RAB5A 0 | HepG2-CANX-COX4 0 | HepG2-GM130-SQSTM1 0 | HepG2-TP53BP1-CLTA 0 | HepG2-TUBA1B-RELA 0 | WPMY1-ACTB-RAB5A 0 | WPMY1-CANX-COX4 0 | WPMY1-GM130-SQSTM1 0 | WPMY1-TP53BP1-CLTA 0 | WPMY1-TUBA1B-RELA 0

Cc1ccc([N+](=O)[O-])cc1S(=O)(=O)N(C)C
inactive: A549-ACTB-RAB5A 0 | A549-CANX-COX4 0 | A549-GM130-SQSTM1 0 | A549-TP53BP1-CLTA 0 | A549-TUBA1B-RELA 0 | HepG2-ACTB-RAB5A 0 | HepG2-CANX-COX4 0 | HepG2-GM130-SQSTM1 0 | HepG2-TP53BP1-CLTA 0 | HepG2-TUBA1B-RELA 0 | WPMY1-ACTB-RAB5A 0 | WPMY1-CANX-COX4 0 | WPMY1-GM130-SQSTM1 0 | WPMY1-TP53BP1-CLTA 0 | WPMY1-TUBA1B-RELA 0

COc1ccc(-c2noc(CSc3nnc(C)n3-c3ccc(OC)cc3)n2)cc1
inactive: A549-ACTB-RAB5A 0 | A549-CANX-COX4 0 | A549-GM130-SQSTM1 0 | A549-TP53BP1-CLTA 0 | A549-TUBA1B-RELA 0 | HepG2-ACTB-RAB5A 0 | HepG2-CANX-COX4 0 | HepG2-GM130-SQSTM1 0 | HepG2-TP53BP1-CLTA 0 | HepG2-TUBA1B-RELA 0 | WPMY1-ACTB-RAB5A 0 | WPMY1-CANX-COX4 0 | WPMY1-GM130-SQSTM1 0 | WPMY1-TP53BP1-CLTA 0 | WPMY1-TUBA1B-RELA 0

C#C[C@]1(O)CC[C@H]2[C@@H]3CCC4=CCCC[C@@H]4[C@H]3C(=C)C[C@@]21CC [desogestrel]
inactive: A549-ACTB-RAB5A 0 | A549-CANX-COX4 0 | A549-GM130-SQSTM1 0 | A549-TP53BP1-CLTA 0 | A549-TUBA1B-RELA 0 | HepG2-ACTB-RAB5A 0 | HepG2-CANX-COX4 0 | HepG2-GM130-SQSTM1 0 | HepG2-TP53BP1-CLTA 0 | HepG2-TUBA1B-RELA 0 | WPMY1-ACTB-RAB5A 0 | WPMY1-CANX-COX4 0 | WPMY1-GM130-SQSTM1 0 | WPMY1-TP53BP1-CLTA 0 | WPMY1-TUBA1B-RELA 0

N[C@@H](Cc1ccc(O)c(O)c1)C(=O)O [levodopa]
inactive: A549-ACTB-RAB5A 0 | A549-CANX-COX4 0 | A549-GM130-SQSTM1 0 | A549-TP53BP1-CLTA 0 | A549-TUBA1B-RELA 0 | HepG2-ACTB-RAB5A 0 | HepG2-CANX-COX4 0 | HepG2-GM130-SQSTM1 0 | HepG2-TP53BP1-CLTA 0 | HepG2-TUBA1B-RELA 0 | WPMY1-ACTB-RAB5A 0 | WPMY1-CANX-COX4 0 | WPMY1-GM130-SQSTM1 0 | WPMY1-TP53BP1-CLTA 0 | WPMY1-TUBA1B-RELA 0
